Measured values taken from PubChem BioAssay (NCI).
About 79,000 compounds went through this panel and 15% of them were active in at least one assay; those are over-represented in the sample as a whole. No stated cut-off is given here; in the data, active means growth inhibition above about 70%; inactive means the rest.

What was measured:
[1] = NCI Yeast Anticancer Drug Screen. Data for the rad50 strain (AID 155);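 further: 0% = growth of vehicle-only cultures of the same strain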; conditions: S. cerevisiae rad50 strain growth inhibition; at 50.0 µM; stronger effect = higher value
Procedure, shortened: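 Vehicle-treated cultures provide the reference for the growth inhibition reported for compound-exposed, repair-deficient yeast.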

[2] = NCI Yeast Anticancer Drug Screen. Data for the mec2-1 strain (AID 157); conditions: S. cerevisiae mec2-1 strain, at 50.0 µM, stronger effect = higher value
Procedure, shortened: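 mec2-1 yeast strain, carrying an alteration in DNA damage repair or cell cycle control, was exposed to compounds; growth inhibition was measured relative to vehicle-treated controls.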

[3] = NCI Yeast Anticancer Drug Screen. Data for the sgs1 mgt1 strain (AID 161);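 further: 0% = growth of cultures given vehicle only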; conditions: S. cerevisiae sgs1 mgt1 strain, at 50.0 µM, stronger effect = higher value
Procedure, shortened: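 Yeast cells carrying a defined DNA-repair defect were exposed to test compounds. Growth inhibition was measured relative to vehicle-treated controls.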

[4] = NCI Yeast Anticancer Drug Screen. Data for the cln2 rad14 strain (AID 165);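 further: 0% = growth equal to vehicle treated cultures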; conditions: S. cerevisiae cln2 rad14 strain, at 50.0 µM, stronger effect = higher value
Procedure, shortened: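 Yeast carrying cln2 and rad14 alterations (cell cycle control and DNA damage repair) were exposed to compounds. Growth inhibition was measured against vehicle-treated controls.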

[5] = NCI Yeast Anticancer Drug Screen. Data for the bub3 strain (AID 167); conditions: S. cerevisiae bub3 mutant strain, at 50.0 µM, stronger effect = higher value
Procedure, shortened: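 Mutant yeast screening strain plus compound; vehicle-treated cultures serve as the 0% inhibition reference.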

[6] = NCI Yeast Anticancer Drug Screen. Data for the mlh1 rad18 strain (AID 175); conditions: S. cerevisiae mlh1 rad18 strain growth inhibition; at 50.0 µM; stronger effect = higher value
Procedure, shortened: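 Growth inhibition of the yeast strain was measured after compound exposure and expressed relative to vehicle-treated controls. The strain carries defined defects in DNA damage repair.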

Measured: growth inhibition

CCN(CC)c1ccc2nc3ccc(N=Nc4ccc(N(C)C)cc4)cc3[n+](-c3ccccc3)c2c1
inactive: [1] 42.5% | [2] 52.5% | [3] 57.7% | [4] 54.9% | [5] 39.5% | [6] 38.9%

c1cc(CNCCNCc2ccncc2)ccn1
inactive: [1] -36% | [2] -48% | [3] -46.5% | [4] -4.15% | [5] -34% | [6] -34.5%

O=C(NCc1ccccc1)c1cccc([N+](=O)[O-])c1
inactive: [1] 5.05% | [2] 18.1% | [3] 19.9% | [4] -47% | [5] 22.9% | [6] 15.6%

CC(=O)c1cccc(N(C)S(=O)(=O)c2ccc(C)cc2)c1
inactive: [1] 47.6% | [2] 7.1% | [3] 21.8% | [4] -31.2% | [5] 45.1% | [6] 37.9%

COc1cc(N)c2ncccc2c1Cl
inactive: [1] 17.6% | [2] 3.55% | [3] 24.4% | [4] -0.05% | [5] -7.3% | [6] 30.4%

COc1ccc2c(ccc[n+]2C)c1
inactive: [1] 19.6% | [2] 30.9% | [3] 3.65% | [4] 19.2% | [5] -15.7% | [6] -25.4%

COC1CC(OC(=O)c2ccc([N+](=O)[O-])cc2)C(COC(=O)c2ccc([N+](=O)[O-])cc2)O1 (centres undefined)
inactive: [1] 9.45% | [2] 20.8% | [3] 1.9% | [4] -1.1% | [5] -0.7% | [6] 36.1%

Cc1cc(Nc2ccc3c(c2)OCO3)c2cc3c(cc2n1)OCO3
inactive: [1] 10.6% | [2] -9.15% | [3] -14.9% | [4] 3.8% | [5] -0.5% | [6] -42.1%

C=CCN1CCCC1=O
inactive: [1] 7.85% | [2] 10.6% | [3] 1.5% | [4] -18.6% | [5] -16.2% | [6] 4.05%

S=c1nc(-c2ccccn2)c(-c2ccccn2)n[nH]1
inactive: [1] -11% | [2] -9.05% | [3] -1.2% | [4] 11% | [5] -21.8% | [6] -53.7%

Cc1ccc(C)c(CCO)c1
inactive: [1] -22.1% | [2] -38.5% | [3] -30.5% | [4] -2.9% | [5] -21.4% | [6] -7.3%

COc1ccc(C(=O)C(=O)c2ccccc2)cc1
inactive: [1] 26.6% | [2] 34.1% | [3] 31.9% | [4] 1.85% | [5] 11.1% | [6] 33.5%

CC(=O)NNC(=S)/N=C\C(C(=O)c1ccccc1)=C(/O)c1ccccc1
inactive: [1] -41.4% | [2] -28.8% | [3] -14.4% | [4] 2% | [5] -15.4% | [6] -19.2%

O=C(O)Cc1cccc2ccccc12
inactive: [1] 19.2% | [2] -7.55% | [3] 2.65% | [4] 0.05% | [5] -9.65% | [6] -0.55%

Nc1ncc([N+](=O)[O-])cn1
inactive: [1] 1.9% | [2] -4.7% | [3] -29% | [4] -13.8% | [5] 5.6% | [6] -9.45%

CCCCOC(=O)c1ccc(NC(=O)CCl)cc1
inactive: [1] 28.6% | [2] 18.8% | [3] 43.1% | [4] 12.5% | [5] 13.8% | [6] 43.4%

BrCc1cccc(C[P+](c2ccccc2)(c2ccccc2)c2ccccc2)c1
inactive: [1] 66% | [2] 41.9% | [3] 36.2% | [4] 28.2% | [5] 38.5% | [6] 41%

CC(C)N1CC(=O)N2CSCC2C1=O (centres undefined)
inactive: [1] 14.1% | [2] 8.3% | [3] 9.8% | [4] -6.85% | [5] 13.1% | [6] 3.25%

O=C(c1ccc(Cl)cc1)N1CCCCC1
inactive: [1] 1.05% | [2] 2.85% | [3] -17.6% | [4] -0.65% | [5] -7.15% | [6] -5.8%

NC(=O)c1cc2c3ccccc3ccn2c1-c1ccccc1
inactive: [1] 35.8% | [2] 27.2% | [3] 46.7% | [4] 62.6% | [5] 64% | [6] 60%

C(=C\c1ccncc1)/c1ccncc1
inactive: [1] 27.9% | [2] -7.2% | [3] 6.45% | [4] -0.55% | [5] 7.8% | [6] 23.6%

CCOc1ccc(C(=O)NCC(C)C)cc1
inactive: [1] -1.2% | [2] 2.4% | [3] 26.6% | [4] -14.1% | [5] 9% | [6] -13.7%

O=C1Nc2ccccc2/C1=C\c1ccccc1O
inactive: [1] 25.2% | [2] -1.75% | [3] 12.2% | [4] 6.8% | [5] 17.4% | [6] 23.4%

CC(C)N(CCCC#N)C(C)C
inactive: [1] 9.9% | [2] -11.6% | [3] -5.25% | [4] 10.4% | [5] -17.2% | [6] 8.05%

CCOC(=O)CSCCC#N
inactive: [1] 2.85% | [2] 2.35% | [3] -5.05% | [4] -7.9% | [5] 1.75% | [6] 0.65%

COC(=O)c1ccc([N+](=O)[O-])c(C)c1
inactive: [1] -33.2% | [2] -30.9% | [3] -50.2% | [4] -9.9% | [5] -25.1% | [6] -27.6%

C=CC(C)C(C)(C)O (centres undefined)
inactive: [1] -3.2% | [2] -43.5% | [3] -1% | [4] 4.25% | [5] -13.5% | [6] -2.4%

Nc1nnc2cc(F)ccc2n1
inactive: [1] -18% | [2] -9.75% | [3] -5.9% | [4] 21.8% | [5] 11.7% | [6] -12.2%

Cn1c(=O)c2[nH]c(CC(=O)O)nc2n(C)c1=O
inactive: [1] 29.5% | [2] 11% | [3] 33.8% | [4] 22.8% | [5] 0.85% | [6] 24.1%

CCCCCCCCCCCCCCCCCC(=O)NCCNC(=O)CCCCCCCCCCCCCCCCC
inactive: [1] -5.7% | [2] -27.6% | [3] -1.15% | [4] 20.6% | [5] 1.5% | [6] -4.25%

O=S1(=O)c2ccccc2Oc2ccccc21
inactive: [1] -26.2% | [2] -19.4% | [3] -23.7% | [4] 16.6% | [5] 3.4% | [6] -14.6%

CCOC(=O)c1ccc(C(C)(C)C)cc1
inactive: [1] 20.4% | [2] -6.65% | [3] 2.5% | [4] -45.5% | [5] 0.4% | [6] 6.5%

N#Cc1ccc(OC(=O)Nc2c(Cl)cc(Cl)cc2Cl)cc1
inactive: [1] -10.2% | [2] -14.7% | [3] 15.4% | [4] 23.2% | [5] 30.4% | [6] 9.95%

N=C(N)c1nn(C2OC(CO)C(O)C2O)c2nc[nH]c(=O)c12 (centres undefined)
inactive: [1] 0.75% | [2] -9.5% | [3] 10.2% | [4] 17.6% | [5] 5.7% | [6] 27.1%

CCOC(=O)c1ccc(NC(=O)Nc2nccs2)cc1
inactive: [1] -2.95% | [2] -10.8% | [3] 29.4% | [4] 11.2% | [5] -12.4% | [6] 6.1%

c1ccc(-c2ccc3ccccc3c2)cc1
inactive: [1] 7.35% | [2] -6.65% | [3] -3.3% | [4] -2.65% | [5] -0.8% | [6] -14.2%

CCN(CC)CCCC(C)NC(=S)N/N=C(\C)c1ccccn1 (centres undefined)
inactive: [1] 60.6% | [2] 47.6% | [3] 41% | [4] 11.2% | [5] 29.1% | [6] 42.7%

O=C(Oc1ccccc1Cl)c1ccc(Cl)cc1Cl
inactive: [1] 2.2% | [2] 33.4% | [3] 24.9% | [4] -49.4% | [5] 43.2% | [6] 48.3%

Cc1ccc(N)c(S(=O)(=O)O)c1
inactive: [1] -4.85% | [2] 4.35% | [3] 0.75% | [4] -53.9% | [5] 8.85% | [6] -13.2%

COC1C(=O)CCC2(CO2)C1(O)C1(C)OC1CCC(C)C (centres undefined)
inactive: [1] -27.1% | [2] -42.4% | [3] -18.5% | [4] -3.85% | [5] -16.1% | [6] -4.55%

Nc1cc(F)ccc1[N+](=O)[O-]
inactive: [1] -13.2% | [2] -0.1% | [3] -18.1% | [4] -26.2% | [5] -8.75% | [6] -5%

CNc1ccccc1C(N)=O
inactive: [1] -21.5% | [2] -28.6% | [3] -10.3% | [4] 11.7% | [5] -7.85% | [6] -6.5%

CCN(CC)CCN1CNC(=S)NC1
inactive: [1] 0.1% | [2] -20.6% | [3] 11.2% | [4] -1.8% | [5] -1.2% | [6] -7.15%

Cc1cc(CC(=O)NCCO)n(CCO)c(=O)c1
inactive: [1] -7.85% | [2] -21.5% | [3] 6.55% | [4] 6.25% | [5] -2.7% | [6] -2.9%
